Assay results as given in PubChem BioAssay (NCATS).
Inconclusive results are not listed. Active and inactive are the calls of the source. Calls follow the shape of the dose curve; as a rule, active = well fitted curve in the direction sought with a large enough effect; inconclusive = small, poorly fitted or top-dose-only effect, or another doubt; inactive = no such curve, though single readings can be large; an effect the other way counts as inactive or inconclusive.

What was measured:
[1] = target: Parathyroid hormone/parathyroid hormone-related peptide receptor (Homo sapiens) (UniProt Q03431); assay: qHTS for PTHR1 Agonists: Optimization Screen against the NCGC LOPAC library (AID 1347079);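 also: GloSensor cAMP luminescence in HEK-293 GP2 cells expressing human PTHR1 with IBMX; 0% is about no effect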
Summary of the method: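 HEK-293 GP2 cells, PTHR1 + GloSensor cAMP; 3000 cells/well, o/n. Luciferin + IBMX 0.5mM each (stock), 1 hr 37C. Cpd titration, 1 hr 37C. Lum after 15 min RT. Ctrl M-PTH(1-15) top 10uM.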

[2] = qHTS of pediatric cancer cell lines to identify multiple opportunities for drug repurposing: Primary screen for TC32 cells (AID 1347089); also: % is scaled to controls: 0 for no effect and ±100 for the full control effect; nearly all actives have a fitted effect of over 60% in size
Summary of the method: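 In the primary qHTS, MIPE compounds were tested at 11 concentrations (0.78 nM to 46 µM) and NPC compounds at 8 (0.59 nM to 46 µM) on TC32 cells for 48 h. CellTiter-Glo luminescence gave viability.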

[3] = qHTS of pediatric cancer cell lines to identify multiple opportunities for drug repurposing: Primary screen for DAOY cells (AID 1347090); also: nearly all actives have a fitted effect of over 55% in size; also: potency is read from the fitted curve at half-maximal effect;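 as to activity change, negative = cytotoxic: series mostly up to about 46 µM; plate controls were DMSO for no effect and bortezomib for full effect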
Summary of the method: (§1)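 Eight- or eleven-point concentration series, 48 h treatment at 37 degrees C in growth media; readout CellTiter-Glo luminescence. Potency and efficacy were taken from the concentration-response curves.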

[4] = qHTS of pediatric cancer cell lines to identify multiple opportunities for drug repurposing: Primary screen for SJ-GBM2 cells (AID 1347091);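 also: plate controls were DMSO neutral control for no effect and bortezomib for full effect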
Summary of the method: as §1

[5] = qHTS of pediatric cancer cell lines to identify multiple opportunities for drug repurposing: Primary screen for A673 cells (AID 1347092); also: nearly all actives have a fitted effect of over 45% in size; also: potency is read from the fitted curve at half-maximal effect; as to activity change, negative = cytotoxic: % is scaled to controls: 0 for no effect and ±100 for the full control effect
Summary of the method: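 48 h compound exposure, A673, 500-1,000 cells/well, 37 degrees C/5% CO2. MIPE: 11-point, 0.78 nM-46 µM; NPC: 8-point, 0.59 nM-46 µM (final). Readout CellTiter-Glo luminescence after 15 min RT.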

[6] = qHTS of pediatric cancer cell lines to identify multiple opportunities for drug repurposing: Primary screen for SK-N-MC cells (AID 1347093); also: potency is read from the fitted curve at half-maximal effect;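 as to activity change, negative = cytotoxic: series mostly up to about 46 µM; plate controls were DMSO neutral control for no effect and bortezomib for full effect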
Summary of the method: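 Metabolically active cells were quantified by ATP-dependent luminescence (CellTiter-Glo, 15 min at room temperature) following 48 h treatment. Cells had been plated at 500-1,000 per well and settled for 5 h beforehand.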

[7] = qHTS of pediatric cancer cell lines to identify multiple opportunities for drug repurposing: Primary screen for BT-37 cells (AID 1347094); also: potency is read from the fitted curve at half-maximal effect;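 as to activity change, negative = cytotoxic: series mostly up to about 57 µM; plate controls were DMSO for no effect and bortezomib for full effect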
Summary of the method: (§2)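 CRCs from 8- or 11-point titrations (lowest final 0.59 nM NPC, 0.78 nM MIPE). Cell viability: CellTiter-Glo after 48 h incubation, 15 min room-temperature development, luminescence imaging.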

[8] = qHTS of pediatric cancer cell lines to identify multiple opportunities for drug repurposing: Primary screen for NB-EBc1 cells (AID 1347095);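 also: plate controls were DMSO neutral control for no effect and bortezomib for full effect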
Summary of the method: as §2

[9] = qHTS of pediatric cancer cell lines to identify multiple opportunities for drug repurposing: Primary screen for U-2 OS cells (AID 1347096); also: nearly all actives have a fitted effect of over 50% in size; also: potency is read from the fitted curve at half-maximal effect;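 as to activity change, negative = cytotoxic: plate controls were DMSO wells for no effect and bortezomib positive control wells for full effect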
Summary of the method: (§3)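 Cells (500-1,000/well) in growth media were settled 5 h at 37 degrees C, then given compounds for 48 h. Viability was read as CellTiter-Glo luminescence. Primary runs used MIPE at 11 points (0.78 nM-46 µM) and NPC at 8 points (0.59 nM-46 µM); follow-ups used 11 points.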

[10] = qHTS of pediatric cancer cell lines to identify multiple opportunities for drug repurposing: Primary screen for Saos-2 cells (AID 1347097); also: nearly all actives have a fitted effect of over 40% in size; also: potency is read from the fitted curve at half-maximal effect; as to activity change, negative = cytotoxic: % is scaled to controls: 0 for no effect and ±100 for the full control effect
Summary of the method: as §2

[11] = qHTS of pediatric cancer cell lines to identify multiple opportunities for drug repurposing: Primary screen for SK-N-SH cells (AID 1347098); also: nearly all actives have a fitted effect of over 65% in size; also: potency is read from the fitted curve at half-maximal effect;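 as to activity change, negative = cytotoxic: DMSO served as neutral control and bortezomib at 2.3 µM as positive control; % is scaled to controls: 0 for no effect and ±100 for the full control effect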
Summary of the method: (§4)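 Cells (500-1,000/well) rested 5 h, then received compounds for 48 h; metabolically active cells were measured by CellTiter-Glo luminescence. Final concentrations spanned up to 46 µM (MIPE, 11-point) or 0.59 nM-46 µM (NPC, 8-point) in primary screens, 11-point in follow-ups.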

[12] = qHTS of pediatric cancer cell lines to identify multiple opportunities for drug repurposing: Primary screen for NB1643 cells (AID 1347099);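 also: plate controls were DMSO neutral control for no effect and bortezomib positive control for full effect; nearly all actives have a fitted effect of over 50% in size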
Summary of the method: as §2

[13] = qHTS of pediatric cancer cell lines to identify multiple opportunities for drug repurposing: Primary screen for LAN-5 cells (AID 1347100);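 also: plate controls were DMSO neutral control for no effect and bortezomib positive control for full effect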
Summary of the method: as §3

[14] = qHTS of pediatric cancer cell lines to identify multiple opportunities for drug repurposing: Primary screen for BT-12 cells (AID 1347101); also: nearly all actives have a fitted effect of over 25% in size; also: potency is read from the fitted curve at half-maximal effect;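 as to activity change, negative = cytotoxic: plate controls were DMSO for no effect and bortezomib positive control for full effect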
Summary of the method: as §4

[15] = qHTS of pediatric cancer cell lines to identify multiple opportunities for drug repurposing: Primary screen for Rh18 cells (AID 1347102); also: % is scaled to controls: 0 for no effect and ±100 for the full control effect; nearly all actives have a fitted effect of over 65% in size
Summary of the method: as §3

[16] = qHTS of pediatric cancer cell lines to identify multiple opportunities for drug repurposing: Primary screen for OHS-50 cells (AID 1347103); also: nearly all actives have a fitted effect of over 40% in size; also: potency is read from the fitted curve at half-maximal effect;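 as to activity change, negative = cytotoxic: plate controls were DMSO neutral control for no effect and bortezomib positive control for full effect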
Summary of the method: as §4

[17] = qHTS of pediatric cancer cell lines to identify multiple opportunities for drug repurposing: Primary screen for MG 63 (6-TG R) cells (AID 1347105); also: nearly all actives have a fitted effect of over 50% in size; also: potency is read from the fitted curve at half-maximal effect
Summary of the method: as §2

[18] = qHTS of pediatric cancer cell lines to identify multiple opportunities for drug repurposing: Primary screen for control Hh wild type fibroblast cells (AID 1347106);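 also: series mostly up to about 46 µM; % is scaled to controls: 0 for no effect and ±100 for the full control effect; a drop in luminescence marks cytotoxicity and a rise apparent proliferation; nearly all actives have a fitted effect of over 55% in size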
Summary of the method: as §3

[19] = qHTS of pediatric cancer cell lines to identify multiple opportunities for drug repurposing: Primary screen for RD cells (AID 1347104); also: nearly all actives have a fitted effect of over 55% in size;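 as to activity change, negative = cytotoxic: plate controls were DMSO for no effect and bortezomib for full effect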
Summary of the method: as §2

[20] = target: Tyrosine-protein phosphatase non-receptor type substrate 1 (Homo sapiens) + Leukocyte surface antigen CD47 (Homo sapiens) (UniProt P78324+Q08722); assay: CD47-SIRPalpha protein protein interaction - Alpha assay qHTS validation (AID 1347059);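 also: bead proximity luminescence from CD47 binding SIRPalpha after compound preincubation with SIRPalpha; % is scaled to controls: 0 for no effect and ±100 for the full control effect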
Summary of the method: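 In PBS (pH 7.4) with 0.05% IGEPAL CA-630, compound is preincubated with biotin-Avi-SIRPalpha ectodomain before His-CD47 ectodomain and affinity beads are added. Light-protected room-temperature incubations; AlphaScreen readout.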

Chain of Tyrosine-protein phosphatase non-receptor type substrate 1 (Homo sapiens) + Leukocyte surface antigen CD47 (Homo sapiens) (P78324 whole entry, looked up, the tested form may be a part): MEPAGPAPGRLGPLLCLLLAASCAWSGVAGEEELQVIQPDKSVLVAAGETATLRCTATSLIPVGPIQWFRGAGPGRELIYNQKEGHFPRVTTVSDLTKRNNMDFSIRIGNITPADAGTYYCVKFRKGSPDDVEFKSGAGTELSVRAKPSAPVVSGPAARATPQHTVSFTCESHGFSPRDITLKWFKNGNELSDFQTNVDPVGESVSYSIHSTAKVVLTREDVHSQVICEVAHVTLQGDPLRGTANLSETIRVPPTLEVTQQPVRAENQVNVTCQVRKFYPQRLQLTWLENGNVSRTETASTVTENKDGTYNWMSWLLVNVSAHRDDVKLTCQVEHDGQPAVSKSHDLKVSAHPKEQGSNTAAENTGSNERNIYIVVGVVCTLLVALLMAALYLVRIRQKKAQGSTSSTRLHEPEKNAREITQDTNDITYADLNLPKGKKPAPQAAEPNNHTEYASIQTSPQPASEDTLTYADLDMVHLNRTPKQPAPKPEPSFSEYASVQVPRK
Chain of Tyrosine-protein phosphatase non-receptor type substrate 1 (Homo sapiens) + Leukocyte surface antigen CD47 (Homo sapiens) (Q08722 whole entry, looked up, the tested form may be a part): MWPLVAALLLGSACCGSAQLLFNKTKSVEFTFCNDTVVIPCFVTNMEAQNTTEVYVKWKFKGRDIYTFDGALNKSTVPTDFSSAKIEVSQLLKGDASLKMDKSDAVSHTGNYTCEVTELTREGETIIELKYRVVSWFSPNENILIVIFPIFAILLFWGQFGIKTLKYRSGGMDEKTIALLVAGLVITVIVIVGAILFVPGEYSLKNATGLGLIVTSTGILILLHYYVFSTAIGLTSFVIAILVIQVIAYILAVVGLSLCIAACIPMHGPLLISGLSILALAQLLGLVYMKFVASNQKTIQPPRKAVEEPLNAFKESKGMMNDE
Chain of Parathyroid hormone/parathyroid hormone-related peptide receptor (Homo sapiens) (Q03431 whole entry, looked up): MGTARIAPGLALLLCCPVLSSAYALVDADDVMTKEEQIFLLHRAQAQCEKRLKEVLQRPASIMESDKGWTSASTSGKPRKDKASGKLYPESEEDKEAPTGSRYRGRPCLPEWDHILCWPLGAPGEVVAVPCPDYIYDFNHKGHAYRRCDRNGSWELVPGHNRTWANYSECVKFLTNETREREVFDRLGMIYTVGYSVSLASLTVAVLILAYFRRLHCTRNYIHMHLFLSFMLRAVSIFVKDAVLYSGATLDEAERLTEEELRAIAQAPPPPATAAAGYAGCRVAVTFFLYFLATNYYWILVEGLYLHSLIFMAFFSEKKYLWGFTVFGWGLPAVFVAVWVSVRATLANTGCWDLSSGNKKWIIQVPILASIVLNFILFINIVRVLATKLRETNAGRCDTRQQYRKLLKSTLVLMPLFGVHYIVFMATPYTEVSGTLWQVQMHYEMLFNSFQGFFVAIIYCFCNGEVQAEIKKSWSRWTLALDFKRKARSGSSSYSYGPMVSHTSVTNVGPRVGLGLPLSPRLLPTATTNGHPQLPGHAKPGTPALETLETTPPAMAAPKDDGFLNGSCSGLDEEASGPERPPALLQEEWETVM

NC1CCN(c2cccc(Cl)n2)CC1
inactive: Potency [1] | Potency [2] | Potency [3] | Potency [4] | Potency [5] | Potency [6] | Potency [7] | Potency [8] | Potency [9] | Potency [10] | Potency [11] | Potency [12] | Potency [13] | Potency [14] | Potency [15] | Potency [16] | Potency [17] | outcome [18]

CC(C)(C)C(=O)NCCCC(=O)O
inactive: Potency [2] | Potency [3] | Potency [4] | Potency [5] | Potency [6] | Potency [7] | Potency [8] | Potency [9] | Potency [10] | Potency [11] | Potency [12] | Potency [13] | Potency [14] | Potency [15] | Potency [16] | Potency [19] | Potency [17] | outcome [18]

NC1[C@H]2CN(c3nc4c(cc3F)c(=O)c(C(=O)O)cn4-c3ccc(F)cc3F)C[C@@H]12 (stereo partly drawn)
inactive: outcome [20] | Potency [4] | Potency [6] | Potency [8] | Potency [9] | Potency [10] | Potency [15] | Potency [16] | Potency [17]
active: Potency [5] 13.3 µM

COCCOC(=O)C1=C(C)NC(C)=C(C(=O)OC/C=C/c2ccccc2)C1c1cccc([N+](=O)[O-])c1 (stereo not drawn)
active: Potency [16] 19.5 µM
inactive: Potency [1] | Potency [2] | Potency [3] | Potency [12] | Potency [15] | outcome [18]

N[C@H](C(=O)O)c1ccc(O)cc1
inactive: Potency [2] | Potency [3] | Potency [4] | Potency [5] | Potency [6] | Potency [7] | Potency [8] | Potency [9] | Potency [10] | Potency [11] | Potency [12] | Potency [13] | Potency [14] | Potency [15] | Potency [16] | Potency [19] | Potency [17] | outcome [18]

C[C@@H]1C[C@H]2[C@@H]3C[C@H](F)C4=CC(=O)C=C[C@]4(C)[C@@]3(F)[C@@H](O)C[C@]2(C)[C@@]1(O)C(=O)CO
inactive: Potency [2] | Potency [3] | Potency [4] | Potency [5] | Potency [6] | Potency [7] | Potency [8] | Potency [9] | Potency [10] | Potency [11] | Potency [12] | Potency [13] | Potency [14] | Potency [15] | Potency [16] | Potency [19] | Potency [17] | outcome [18]

COc1cc(C(=O)N2CCOCC2)cc(OC)c1OC
inactive: Potency [2] | Potency [3] | Potency [4] | Potency [5] | Potency [6] | Potency [7] | Potency [8] | Potency [9] | Potency [10] | Potency [11] | Potency [12] | Potency [13] | Potency [14] | Potency [15] | Potency [16] | Potency [19] | Potency [17] | outcome [18]

C[C@](N)(Cc1ccc(O)cc1)C(=O)O
inactive: outcome [20] | activity change, negative = cytotoxic [2] 12.9% [at 4.81 µM] | activity change, negative = cytotoxic [4] 11.8% [at 4.84 µM] | activity change, negative = cytotoxic [7] 0.899% [at 6.03 µM] | activity change, negative = cytotoxic [8] 16.2% [at 4.84 µM] | activity change, negative = cytotoxic [9] 7.56% [at 4.84 µM] | activity change, negative = cytotoxic [10] -22.2% [at 4.84 µM] | activity change, negative = cytotoxic [11] -0.998% [at 6 µM] | activity change, negative = cytotoxic [14] 0.753% [at 6.03 µM] | activity change, negative = cytotoxic [15] 14.1% [at 4.84 µM] | activity change, negative = cytotoxic [16] -5.63% [at 6.18 µM] | activity change, negative = cytotoxic [17] -28.9% [at 4.84 µM] | activity change, negative = cytotoxic [18] 5.39% [at 4.84 µM]
active: Potency [6] 0.001 µM

CN(C)CCC=C1c2ccccc2CCc2ccccc21
inactive: outcome [20] | Potency [2] | Potency [3] | Potency [9] | Potency [12] | Potency [17] | outcome [18]

OCc1cc(C(O)CNCCCCCCOCCCCc2ccccc2)ccc1O (stereo not drawn)
active: Potency [5] 21.1 µM | Potency [16] 19.5 µM
inactive: outcome [20] | Potency [2] | Potency [3] | Potency [9] | Potency [10] | Potency [12] | Potency [13] | Potency [17] | outcome [18]

CCCCC/C(C=O)=C\c1ccccc1
active: Potency [10] 53.1 µM | Potency [14] 0.155 µM | Potency [16] 0.001 µM
inactive: Potency [2] | Potency [3] | Potency [4] | Potency [5] | Potency [6] | Potency [7] | Potency [8] | Potency [9] | Potency [11] | Potency [12] | Potency [13] | Potency [15] | Potency [19] | Potency [17] | outcome [18]

O=C1O[C@H](CO)[C@@H](O)[C@H](O)[C@H]1O
inactive: Potency [2] | Potency [3] | Potency [4] | Potency [5] | Potency [6] | Potency [7] | Potency [8] | Potency [9] | Potency [10] | Potency [11] | Potency [12] | Potency [13] | Potency [14] | Potency [15] | Potency [16] | Potency [19] | Potency [17] | outcome [18]

Cn1cc[nH]c1=S
inactive: Potency [2] | Potency [3] | Potency [4] | Potency [5] | Potency [6] | Potency [7] | Potency [8] | Potency [9] | Potency [10] | Potency [11] | Potency [12] | Potency [13] | Potency [14] | Potency [15] | Potency [16] | Potency [19] | Potency [17] | outcome [18]

CNCC(O)c1ccc(O)c(O)c1 (stereo not drawn)
inactive: outcome [20] | Potency [2] | Potency [3] | Potency [7] | Potency [8] | Potency [9] | Potency [14] | Potency [16] | Potency [19] | Potency [17] | outcome [18]
active: Potency [10] 26.6 µM

O=Cc1ccccc1C=O
inactive: Potency [2] | Potency [3] | Potency [4] | Potency [5] | Potency [6] | Potency [7] | Potency [8] | Potency [9] | Potency [10] | Potency [11] | Potency [12] | Potency [13] | Potency [14] | Potency [15] | Potency [16] | Potency [19] | Potency [17] | outcome [18]

CC(C)c1c(C(=O)Nc2ccccc2)c(-c2ccccc2)c(-c2ccc(F)cc2)n1CC[C@@H](O)C[C@@H](O)CC(=O)O
inactive: outcome [20] | Potency [13] | Potency [19]
active: Potency [3] 4.22 µM | Potency [5] 21.1 µM | Potency [7] 24.6 µM | Potency [9] 21.1 µM | Potency [10] 0.841 µM | Potency [11] 12.2 µM | Potency [14] 1.23 µM | Potency [16] 15.5 µM | Potency [17] 6.68 µM

Cc1c(O)cccc1C(=O)N[C@@H](CSc1ccccc1)[C@H](O)CN1C[C@H]2CCCC[C@H]2C[C@H]1C(=O)NC(C)(C)C
active: Potency [6] 26.6 µM | Potency [9] 21.1 µM | Potency [10] 26.6 µM | Potency [16] 24.6 µM | Potency [19] 23.7 µM | Potency [17] 26.6 µM
inactive: outcome [20] | outcome [18]
